Results from PubChem BioAssay AID493035 (The Scripps Research Institute Molecular Screening Center, 2011).
The whole screen tested about 2,000 compounds, of which about 45 (2%) were called active. The sample as a whole holds a higher share of actives than the screen did. A number with no mark means an inactive call.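 How the source made its calls: active means inhibition above the mean of all tested compounds plus 3 SD (cut at about 49% in these data); inactive means the rest.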

Molecular target: Perilipin-5 (Homo sapiens) + 1-acylglycerol-3-phosphate O-acyltransferase ABHD5 (Homo sapiens) (UniProt Q00G26+Q8WTS1)
Test: blockers of ABHD5 binding to perilipin-5 – cell lysate, split luciferase complementation, luminescence, NIH validation set, pilot screen (AID 493035);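 further: 0% = DMSO only wells while the 100% control is not stated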
Conditions: split G. princeps luciferase complementation, lysates, 4 h, at 7.9 µM, stronger effect = higher value

Chain of Perilipin-5 (Homo sapiens) + 1-acylglycerol-3-phosphate O-acyltransferase ABHD5 (Homo sapiens) (Q00G26 whole entry, looked up): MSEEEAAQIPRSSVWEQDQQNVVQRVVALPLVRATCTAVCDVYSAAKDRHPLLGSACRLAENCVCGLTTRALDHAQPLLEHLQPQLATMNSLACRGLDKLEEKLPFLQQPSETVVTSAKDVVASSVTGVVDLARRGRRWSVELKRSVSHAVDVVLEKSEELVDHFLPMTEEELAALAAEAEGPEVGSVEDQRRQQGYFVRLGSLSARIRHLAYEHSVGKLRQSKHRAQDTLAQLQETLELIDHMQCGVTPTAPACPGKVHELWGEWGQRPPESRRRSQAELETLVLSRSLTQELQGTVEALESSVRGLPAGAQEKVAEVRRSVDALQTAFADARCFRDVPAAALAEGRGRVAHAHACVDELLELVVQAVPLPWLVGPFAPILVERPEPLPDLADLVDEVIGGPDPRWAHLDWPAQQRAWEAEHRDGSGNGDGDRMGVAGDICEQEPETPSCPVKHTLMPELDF
Chain of Perilipin-5 (Homo sapiens) + 1-acylglycerol-3-phosphate O-acyltransferase ABHD5 (Homo sapiens) (Q8WTS1 whole entry, looked up): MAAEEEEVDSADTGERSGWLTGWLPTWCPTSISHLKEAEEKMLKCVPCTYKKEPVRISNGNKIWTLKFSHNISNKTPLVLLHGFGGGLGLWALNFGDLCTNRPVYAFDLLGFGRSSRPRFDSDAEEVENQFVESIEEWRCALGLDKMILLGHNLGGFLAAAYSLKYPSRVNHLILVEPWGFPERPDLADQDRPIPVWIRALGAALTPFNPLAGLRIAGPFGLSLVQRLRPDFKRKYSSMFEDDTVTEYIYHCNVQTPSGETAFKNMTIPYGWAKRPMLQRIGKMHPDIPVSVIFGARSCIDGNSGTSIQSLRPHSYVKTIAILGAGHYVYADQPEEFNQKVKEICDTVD

Q: Which inhibition does the source give for `Cc1cc2c(C(C)C)c(O)c(O)c(C=O)c2c(O)c1-c1c(C)cc2c(C(C)C)c(O)c(O)c(C=O)c2c1O` here?
A: 50.7% (active)

Q: With `COc1ccc(OC)c([C@@H](O)[C@H](C)NC(C)(C)C)c1` as the compound, how does the inhibition read?
A: 2.3%

Q: For `C[C@]12CC[C@@H](O)C[C@@H]1CC[C@@H]1[C@@H]2CC[C@]2(C)[C@@H](O)CC[C@@H]12`, which inhibition is on record?
A: -3.26%

Q: How did the inhibition turn out when `O=c1c2ccccc2[se]n1-c1ccccc1` was run?
A: 95.1% (active)

Q: For `COc1ccccc1CN1CCCCC1c1cccnc1` (stereo not given), which inhibition is on record?
A: -4.35%

Q: `O=C1C=Cc2ccccc2C1=O` was tested. Which inhibition did it give?
A: 59.1% (active)

Q: For `CCN1CC2(COC(=O)c3ccccc3N)CCC(OC)C34C5CC6C(OC)CC(O)(C5C6OC)C(O)(C(OC)C23)C14` (stereo not given), which inhibition is on record?
A: 0.04%

Q: `O=c1c2ccccc2nc(/C=C/c2ccc3c(c2)OCO3)n1-c1ccccc1` was tested. Which inhibition did it give?
A: 2.37%

Q: How did the inhibition turn out when `Cc1ccsc1C(=O)C1CCCN(Cc2cc3ccccc3o2)C1` (stereo not given) was run?
A: -2.51%

Q: `Cc1nc2ccccc2c(=O)n1-c1ccc(C(=O)O)cc1` was tested. Which inhibition did it give?
A: 7.89%

Q: Which inhibition does the source give for `C[C@]12CC[C@@H](O)C[C@@H]1CC[C@@H]1[C@@H]2CC[C@]2(C)C(=O)CC[C@@H]12` here?
A: -8.46%

Q: With `C[N+](C)(C)Cc1ccccc1` as the compound, how does the inhibition read?
A: -2.04%

Q: Which inhibition does the source give for `Clc1ccc(COC(Cn2ccnc2)c2ccc(Cl)cc2Cl)c(Cl)c1` (stereo not given) here?
A: 4.9%

Q: How did the inhibition turn out when `CCOC(=O)c1cc2c(cn1)[nH]c1ccccc12` was run?
A: -11.3%

Q: Which inhibition does the source give for `C[C@H]1CCC/C=C/C2C[C@H](O)CC2[C@H](O)/C=C/C(=O)O1` (stereo not given in full) here?
A: -14.2%

Q: For `CC12CN3CC(C)(CN(C1)C31CCOCC1)C2=O`, which inhibition is on record?
A: -15.3%

Q: For `COc1cc(/C=C2\C(=O)NC(=O)N(c3ccccc3)C2=O)c([N+](=O)[O-])cc1OC`, which inhibition is on record?
A: 63.5% (active)

Q: For `O=C1C(=O)c2ccccc2-c2ccccc21`, which inhibition is on record?
A: 69.8% (active)

Q: For `C[N+]1(C)C2CCC1CC(OC(=O)C(CO)c1ccccc1)C2` (stereo not given), which inhibition is on record?
A: -3.97%

Q: Which inhibition does the source give for `COc1ccc(-c2nc3ccccc3c(=O)o2)cc1` here?
A: -1.16%

Q: How did the inhibition turn out when `NCC1(c2ccc3c(c2)OCCO3)CCCC1` was run?
A: -7.35%

Q: Which inhibition does the source give for `COP(=S)(OC)SCN1C(=O)c2ccccc2C1=O` here?
A: 93.3% (active)

Q: `CCN(CC)CCOC(=O)C(O)(c1ccccc1)c1ccccc1` was tested. Which inhibition did it give?
A: 0.42%

Q: Which inhibition does the source give for `CCOc1ccc(N2C(=O)NC(=O)/C(=C\c3cc(OC)c(OC)cc3[N+](=O)[O-])C2=O)cc1` here?
A: 66.2% (active)

Q: For `CC[C@@H](CO)NC(=O)[C@@H]1C=C2c3cccc4c3c(cn4C)C[C@H]2N(C)C1`, which inhibition is on record?
A: 1.19%

Q: With `Cc1ccc(/C=C2/C(=O)NC(=O)N(C)C2=O)cc1` as the compound, how does the inhibition read?
A: 7.85%

Q: For `CC12CCC3C(CC=C4CC(O)CCC43C)C1C/C(=C\c1cccc(F)c1)C2=O` (stereo not given), which inhibition is on record?
A: -0.83%

Q: With `CC12CN3CC(c4ccccc4)(CN(C1)C31CCCCC1)C2=O` as the compound, how does the inhibition read?
A: -2.32%

Q: `CCOC(=O)C(C)Oc1cc(C)cc2oc(=O)c3c(c12)CCCC3` (stereo not given) was tested. Which inhibition did it give?
A: 6.91%

Q: For `Cc1ccc(-n2c(C)cc(/C=C3/C(=O)NC(=O)N(C)C3=O)c2C)cc1`, which inhibition is on record?
A: 33.2%

Q: Which inhibition does the source give for `S=C1NCCN1` here?
A: -0.74%

Q: `CC[C@]12C=CCN3CCC4(c5cc(Br)c(OC)cc5N(C)C4[C@@](O)(C(=O)OC)[C@@H]1OC(C)=O)C32` (stereo not given in full) was tested. Which inhibition did it give?
A: -5.38%

Q: `COc1ccc2c(c1)CC1(CN2C)C(=O)NC(=O)N(CCc2ccccc2)C1=O` (stereo not given) was tested. Which inhibition did it give?
A: 3.64%

Q: `C[C@H]1CCCC(=O)CCCCCc2cc(O)cc(O)c2C(=O)O1` was tested. Which inhibition did it give?
A: 6.49%

Q: For `CC(Cc1ccccc1)NCC(=O)Nc1cc(N(C)C)nc2ccccc12` (stereo not given), which inhibition is on record?
A: 2.7%
